Laboratory results: the supplement of paper PMC4022240
± gives the standard deviation.

What was measured:
Assay in all cases: peptide microarray binding signal (635 nm), min-max normalized on array (fraction of array maximum); higher = stronger binding
[1] = target: T1, HaloTag-ATRX ADD domain (163-292)
T1 chain: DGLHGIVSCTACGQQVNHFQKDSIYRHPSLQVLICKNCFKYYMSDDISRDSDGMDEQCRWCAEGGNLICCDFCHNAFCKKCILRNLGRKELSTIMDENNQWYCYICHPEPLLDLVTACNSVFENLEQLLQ
How it was run: (§1)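 Histone 13-mer peptide–cellulose conjugates were printed in triplicate on nitrocellulose with a Cy3 tracer, then blocked overnight at 4°C. Arrays were probed for 1 h at 4°C with biotin-labelled HaloTag reader fusions (10 nM to 1 μM) plus streptavidin-Alexa Fluor 647, or with rabbit histone antibodies (1:10,000 to 1:2,000) plus anti-rabbit Alexa 647. An Axon GenePix 4000B scanned 635 nm for signal and 532 nm for misprints. Binding signal is the triplicate-spot mean intensity, min-max scaled per library.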

[2] = target: HaloTag-ING2 PHD (mouse Ing2 200-280)
How it was run: as §1

[3] = target: anti-H3K4me3 antibody ab8580
How it was run: as §1

[4] = target: anti-H3K9me3 antibody ab8898
How it was run: as §1

[5] = peptide region: H4 16-28, binder concentration: 1:2,000 dilution
[6] = peptide region: H4 16-28, peptide modifications: H4R19cit H4K20me1, binder concentration: 1:2,000 dilution
[7] = peptide region: H4 16-28, peptide modifications: H4R19cit H4K20me1, binder concentration: 1:10,000 dilution
[8] = peptide region: H4 16-28, peptide modifications: H4R19cit H4K20me2, binder concentration: 1:2,000 dilution
[9] = peptide region: H4 16-28, peptide modifications: H4R19cit H4K20me2, binder concentration: 1:10,000 dilution
[10] = peptide region: H4 16-28, peptide modifications: H4K20me3, binder concentration: 1:2,000 dilution
[11] = peptide region: H4 16-28, peptide modifications: H4R19cit, binder concentration: 1:2,000 dilution
[12] = peptide region: H4 16-28, peptide modifications: H4R19cit H4K20ac, binder concentration: 1:2,000 dilution
[13] = peptide region: H4 16-28, peptide modifications: H4R19cit H4K20ac, binder concentration: 1:10,000 dilution
[14] = peptide region: H4 16-28, peptide modifications: H4K20me2, binder concentration: 1:2,000 dilution
[15] = peptide region: H4 8-19, peptide modifications: H4R17me2s, binder concentration: 1:2,000 dilution
[16] = peptide region: H4 8-19, peptide modifications: H4R17me2s, binder concentration: 1:10,000 dilution
[17] = peptide region: H4 16-28, peptide modifications: H4R19me1, binder concentration: 1:2,000 dilution
[18] = peptide region: H4 16-28, peptide modifications: H4R19me1 H4K20ac, binder concentration: 1:2,000 dilution
[19] = peptide region: H4 16-28, peptide modifications: H4R19me1 H4K20ac, binder concentration: 1:10,000 dilution
[20] = peptide region: H4 16-28, peptide modifications: H4K20ac, binder concentration: 1:2,000 dilution
[21] = peptide region: H4 16-28, peptide modifications: H4K20me1, binder concentration: 1:2,000 dilution
[22] = peptide region: H4 16-28, peptide modifications: H4R19cit H4K20me3, binder concentration: 1:2,000 dilution
[23] = peptide region: H4 16-28, peptide modifications: H4R19cit H4K20me3, binder concentration: 1:10,000 dilution

Binder: KRHRKVLRDNIQG [H4 16-28 K R H R K V L R D N I Q G]
- peptide microarray binding signal ([1]; peptide region: H4 16-28, binder concentration: 500 nM): 0.000238 ± 2.5e-06
- peptide microarray binding signal ([2]; peptide region: H4 16-28, binder concentration: 100 nM): 0.000354 ± 4.1e-06
- peptide microarray binding signal [3, 5]: 0.000132 ± 1.5e-06
- peptide microarray binding signal [4, 5]: 6.04e-05 ± 2.7e-06

Binder: KRHRKVLRDNIQG [H4 16-28 K R H Rcit Kme V L R D N I Q G]
- peptide microarray binding signal ([1]; peptide region: H4 16-28, peptide modifications: H4R19cit H4K20me1, binder concentration: 50 nM): 0.00693 ± 7.8e-05
- peptide microarray binding signal ([1]; peptide region: H4 16-28, peptide modifications: H4R19cit H4K20me1, binder concentration: 500 nM): 0.00933 ± 0.00036
- peptide microarray binding signal ([2]; peptide region: H4 16-28, peptide modifications: H4R19cit H4K20me1, binder concentration: 10 nM): 0.0107 ± 0.00018
- peptide microarray binding signal ([2]; peptide region: H4 16-28, peptide modifications: H4R19cit H4K20me1, binder concentration: 100 nM): 0.0139 ± 0.00037
- peptide microarray binding signal [3, 6]: 0.00145 ± 4.8e-05
- peptide microarray binding signal [3, 7]: 0.002853 ± 2.4e-05
- peptide microarray binding signal [4, 6]: 0.000785 ± 4.4e-05
- peptide microarray binding signal [4, 7]: 0.002479 ± 2.2e-05

Binder: KRHRKVLRDNIQG [H4 16-28 K R H Rcit Kme2 V L R D N I Q G]
- peptide microarray binding signal ([1]; peptide region: H4 16-28, peptide modifications: H4R19cit H4K20me2, binder concentration: 50 nM): 0.00351 ± 7.6e-05
- peptide microarray binding signal ([1]; peptide region: H4 16-28, peptide modifications: H4R19cit H4K20me2, binder concentration: 500 nM): 0.007572 ± 7.1e-05
- peptide microarray binding signal ([2]; peptide region: H4 16-28, peptide modifications: H4R19cit H4K20me2, binder concentration: 10 nM): 0.00812 ± 0.00016
- peptide microarray binding signal ([2]; peptide region: H4 16-28, peptide modifications: H4R19cit H4K20me2, binder concentration: 100 nM): 0.0181 ± 0.00075
- peptide microarray binding signal [3, 8]: 0.0008306 ± 7.4e-06
- peptide microarray binding signal [3, 9]: 0.0016
- peptide microarray binding signal [4, 8]: 0.000483 ± 9.2e-06
- peptide microarray binding signal [4, 9]: 0.001211 ± 1.2e-05

Binder: KRHRKVLRDNIQG [H4 16-28 K R H R Kme3 V L R D N I Q G]
- peptide microarray binding signal ([1]; peptide region: H4 16-28, peptide modifications: H4K20me3, binder concentration: 500 nM): 0.000667 ± 3.7e-05
- peptide microarray binding signal ([2]; peptide region: H4 16-28, peptide modifications: H4K20me3, binder concentration: 100 nM): 7.09e-05 ± 1.5e-06
- peptide microarray binding signal [3, 10]: 0.000982 ± 0.00023
- peptide microarray binding signal [4, 10]: 1.51e-05 ± 1.7e-07

Binder: KRHRKVLRDNIQG [H4 16-28 K R H Rcit K V L R D N I Q G]
- peptide microarray binding signal ([1]; peptide region: H4 16-28, peptide modifications: H4R19cit, binder concentration: 500 nM): 0.000476 ± 2.1e-05
- peptide microarray binding signal ([2]; peptide region: H4 16-28, peptide modifications: H4R19cit, binder concentration: 100 nM): 0.000283 ± 5.7e-06
- peptide microarray binding signal [3, 11]: 9.44e-05 ± 2.1e-06
- peptide microarray binding signal [4, 11]: 3.02e-05 ± 3.4e-07

Binder: KRHRKVLRDNIQG [H4 16-28 K R H Rcit Kac V L R D N I Q G]
- peptide microarray binding signal ([1]; peptide region: H4 16-28, peptide modifications: H4R19cit H4K20ac, binder concentration: 50 nM): 0.00511 ± 4.9e-05
- peptide microarray binding signal ([1]; peptide region: H4 16-28, peptide modifications: H4R19cit H4K20ac, binder concentration: 500 nM): 0.00829 ± 0.00052
- peptide microarray binding signal ([2]; peptide region: H4 16-28, peptide modifications: H4R19cit H4K20ac, binder concentration: 10 nM): 0.00633 ± 0.0001
- peptide microarray binding signal ([2]; peptide region: H4 16-28, peptide modifications: H4R19cit H4K20ac, binder concentration: 100 nM): 0.0106 ± 0.00059
- peptide microarray binding signal [3, 12]: 0.000736 ± 6.2e-05
- peptide microarray binding signal [3, 13]: 0.00137 ± 1.3e-05
- peptide microarray binding signal [4, 12]: 0.0004832 ± 4.6e-06
- peptide microarray binding signal [4, 13]: 0.00196 ± 3.7e-05

Binder: KRHRKVLRDNIQG [H4 16-28 K R H R Kme2 V L R D N I Q G]
- peptide microarray binding signal ([1]; peptide region: H4 16-28, peptide modifications: H4K20me2, binder concentration: 500 nM): 0
- peptide microarray binding signal ([2]; peptide region: H4 16-28, peptide modifications: H4K20me2, binder concentration: 100 nM): 0.000142 ± 1.7e-06
- peptide microarray binding signal [3, 14]: 5.66e-05 ± 1.1e-06
- peptide microarray binding signal [4, 14]: 1.51e-05 ± 1.7e-07

Binder: KGLGKGGAKRHRK [H4 8-19 K G L G K G G A K Rme2s H R K]
- peptide microarray binding signal ([1]; peptide region: H4 8-19, peptide modifications: H4R17me2s, binder concentration: 50 nM): 0.00464 ± 0.00023
- peptide microarray binding signal ([1]; peptide region: H4 8-19, peptide modifications: H4R17me2s, binder concentration: 500 nM): 0.02 ± 0.00069
- peptide microarray binding signal ([2]; peptide region: H4 8-19, peptide modifications: H4R17me2s, binder concentration: 10 nM): 0.00173 ± 7.2e-05
- peptide microarray binding signal ([2]; peptide region: H4 8-19, peptide modifications: H4R17me2s, binder concentration: 100 nM): 0.00184 ± 0.00024
- peptide microarray binding signal [3, 15]: 0.000132 ± 1.5e-06
- peptide microarray binding signal [3, 16]: 0.000685 ± 7.2e-06
- peptide microarray binding signal [4, 15]: 0.000861 ± 4.5e-05
- peptide microarray binding signal [4, 16]: 0.000807 ± 1.5e-05

Binder: KRHRKVLRDNIQG [H4 16-28 K R H Rme K V L R D N I Q G]
- peptide microarray binding signal ([1]; peptide region: H4 16-28, peptide modifications: H4R19me1, binder concentration: 500 nM): 9.52e-05 ± 1e-06
- peptide microarray binding signal ([2]; peptide region: H4 16-28, peptide modifications: H4R19me1, binder concentration: 100 nM): 0.000425 ± 4.9e-06
- peptide microarray binding signal [3, 17]: 0.000113 ± 2.2e-06
- peptide microarray binding signal [4, 17]: 1.51e-05 ± 1.7e-07

Binder: KRHRKVLRDNIQG [H4 16-28 K R H Rme Kac V L R D N I Q G]
- peptide microarray binding signal ([1]; peptide region: H4 16-28, peptide modifications: H4R19me1 H4K20ac, binder concentration: 50 nM): 0.00448 ± 0.00018
- peptide microarray binding signal ([1]; peptide region: H4 16-28, peptide modifications: H4R19me1 H4K20ac, binder concentration: 500 nM): 0.00967 ± 0.0016
- peptide microarray binding signal ([2]; peptide region: H4 16-28, peptide modifications: H4R19me1 H4K20ac, binder concentration: 10 nM): 0.00627 ± 0.00047
- peptide microarray binding signal ([2]; peptide region: H4 16-28, peptide modifications: H4R19me1 H4K20ac, binder concentration: 100 nM): 0.00609 ± 0.00066
- peptide microarray binding signal [3, 18]: 0.00468 ± 0.0037
- peptide microarray binding signal [3, 19]: 0.00137 ± 1.3e-05
- peptide microarray binding signal [4, 18]: 0.000287 ± 2.9e-06
- peptide microarray binding signal [4, 19]: 0.001557 ± 1.5e-05

Binder: KRHRKVLRDNIQG [H4 16-28 K R H R Kac V L R D N I Q G]
- peptide microarray binding signal ([1]; peptide region: H4 16-28, peptide modifications: H4K20ac, binder concentration: 500 nM): 0.000524 ± 1.1e-05
- peptide microarray binding signal ([2]; peptide region: H4 16-28, peptide modifications: H4K20ac, binder concentration: 100 nM): 0.000354 ± 4.1e-06
- peptide microarray binding signal [3, 20]: 0.000529 ± 9.8e-05
- peptide microarray binding signal [4, 20]: 3.02e-05 ± 3.4e-07

Binder: KRHRKVLRDNIQG [H4 16-28 K R H R Kme V L R D N I Q G]
- peptide microarray binding signal ([1]; peptide region: H4 16-28, peptide modifications: H4K20me1, binder concentration: 500 nM): 0.000143
- peptide microarray binding signal ([2]; peptide region: H4 16-28, peptide modifications: H4K20me1, binder concentration: 100 nM): 0.000283
- peptide microarray binding signal [3, 21]: 7.55e-05 ± 8.5e-07
- peptide microarray binding signal [4, 21]: 4.53e-05

Binder: KRHRKVLRDNIQG [H4 16-28 K R H Rcit Kme3 V L R D N I Q G]
- peptide microarray binding signal ([1]; peptide region: H4 16-28, peptide modifications: H4R19cit H4K20me3, binder concentration: 50 nM): 0.0068 ± 9.7e-05
- peptide microarray binding signal ([1]; peptide region: H4 16-28, peptide modifications: H4R19cit H4K20me3, binder concentration: 500 nM): 0.00848 ± 0.0011
- peptide microarray binding signal ([2]; peptide region: H4 16-28, peptide modifications: H4R19cit H4K20me3, binder concentration: 10 nM): 0.0124 ± 0.00084
- peptide microarray binding signal ([2]; peptide region: H4 16-28, peptide modifications: H4R19cit H4K20me3, binder concentration: 100 nM): 0.018 ± 0.0027
- peptide microarray binding signal [3, 22]: 0.00832 ± 0.0026
- peptide microarray binding signal [3, 23]: 0.00514 ± 0.0003
- peptide microarray binding signal [4, 22]: 0.0039 ± 0.0016
- peptide microarray binding signal [4, 23]: 0.00369 ± 0.00012
